From PubChem
KAT2A inh – blocks human GCN5L2 histone acetyltransferase; GCN5L2 HAT assay, ThioGlo1 CoA-SH fluorescence; Q92830; hit rate 0.21% among 390,000; Potency, µM (doses to about 58.9 µM), usual class: inhibitors
Target sequence (Q92830 whole entry, looked up): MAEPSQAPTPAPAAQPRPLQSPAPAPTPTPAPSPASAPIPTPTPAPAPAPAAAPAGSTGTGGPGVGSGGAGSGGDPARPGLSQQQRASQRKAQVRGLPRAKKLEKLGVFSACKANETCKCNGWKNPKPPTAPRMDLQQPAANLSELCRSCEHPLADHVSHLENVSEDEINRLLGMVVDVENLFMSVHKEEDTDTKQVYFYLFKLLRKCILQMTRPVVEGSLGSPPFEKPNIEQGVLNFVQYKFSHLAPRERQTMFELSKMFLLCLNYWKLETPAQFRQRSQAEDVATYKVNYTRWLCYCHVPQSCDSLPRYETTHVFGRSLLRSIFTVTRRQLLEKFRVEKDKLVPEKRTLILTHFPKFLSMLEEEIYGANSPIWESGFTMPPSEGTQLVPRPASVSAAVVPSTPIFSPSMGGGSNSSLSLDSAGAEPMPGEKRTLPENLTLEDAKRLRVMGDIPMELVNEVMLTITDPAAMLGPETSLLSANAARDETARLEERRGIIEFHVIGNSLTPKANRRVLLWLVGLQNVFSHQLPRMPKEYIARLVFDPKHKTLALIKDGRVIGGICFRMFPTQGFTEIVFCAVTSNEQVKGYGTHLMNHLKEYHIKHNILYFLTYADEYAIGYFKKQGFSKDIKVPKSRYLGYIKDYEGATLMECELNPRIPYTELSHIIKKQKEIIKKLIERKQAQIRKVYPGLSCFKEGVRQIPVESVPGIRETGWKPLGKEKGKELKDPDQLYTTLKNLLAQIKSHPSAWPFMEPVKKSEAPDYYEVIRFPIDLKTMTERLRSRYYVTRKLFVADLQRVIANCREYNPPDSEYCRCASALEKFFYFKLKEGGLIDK
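Free CoA generated was detected with ThioGlo1 (50uM) fluorescence at Ex340nm/Em540nm, read immediately and after 20 min at room temperature. Enzyme, 20 nM in HEPES pH 7.5 buffer, saw compounds 15 min before adding 75uM H3(1-25) peptide and 70uM acetyl-CoA.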
TDP1 block – inhibitors of human tyrosyl-DNA phosphodiesterase TDP1. Q9NUW8. recombinant TDP1, AlphaScreen DNA substrate cleavage. Potency, µM (top dose mostly 130 µM), most hits filed as inhibitors. hit rate 0.28% among 350,000. AID 485290; note: nearly all actives have a fitted effect of over 40% in size
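AlphaScreen read-out: signal falls as enzyme removes the 3' tyrosine-FITC from a 5'-biotinylated DNA oligo (15 nM, 5 min, RT). Enzyme was E. coli-made recombinant Tdp1 at 1 nM, exposed to compound for 15 min beforehand; beads 10 ug/ml, 10 min.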
VDR inhibitor – blocks the human vitamin D receptor | hit rate 0.93% among 400,000 | Potency, µM, most hits filed as inhibitors | P11473 | VDR-SRC2-3 peptide fluorescence polarization, 2 h
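Reagent solutions, kept cold and dark, are dispensed first; compounds are then pinned in at 23 nl, plates briefly spun, and incubated 2 h at ambient temperature. Inhibition of VDR–SRC2-3 peptide binding is read by fluorescence polarization.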
PLK1 PBD inh – blocks phosphopeptide binding to human PLK1 polo-box domain. P53350. Plk1 PBD binding of FITC phosphopeptide, fluorescence polarization. Potency, µM, usual class: inhibitors. hit rate 2.8% among 360,000. AID 720504; note: series mostly up to about 57 µM; nearly all actives have a fitted effect of over 65% in size
TDP1 cell CPT – DT40-hTDP1 cell growth loss with CPT; AID 686979; hit rate 12% among 420,000; chicken DT40 Tdp1-/-;hTDP1 cells + 20 nM CPT, ATP luminescence, 48 h; Potency, µM (highest dose often 46.2 µM), actives largely listed as inhibitors; note: nearly all actives have a fitted effect of over 55% in size
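Chicken DT40 Tdp1-/- cells stably complemented with human TDP1 were seeded at 400 cells/well in medium containing 20 nM camptothecin, exposed to pin-transferred compounds, and grown at 37 °C for at least 48 hr. Viability was read as ATP luminescence.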
TDP1 cell noCPT – qHTS for Inhibitors of human tyrosyl-DNA phosphodiesterase 1 (TDP1): qHTS in cells in absence of CPT | DT40 Tdp1-/- hTDP1 cells, no CPT, ATP luminescence, 48 h | hit rate 15% among 420,000 | Potency, µM (doses to about 46.2 µM), hits mostly inhibitors | AID 686978, 2013; note: nearly all actives have a fitted effect of over 55% in size
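Stably hTDP1-transfected Tdp1-null chicken DT40 cells were treated with library compounds minus camptothecin and grown for at least 48 hr at 37 °C, after which cellular ATP was quantified by luminescence.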
Numbers stand for hits; - = inactive; ? = inconclusive; . = no result shown. Hits are enriched below; roughly 18% of the tested compounds scored in any of these assays. Calls come from the whole dose curve; as a rule, active = well fitted curve in the direction sought with a large enough effect; inconclusive = small, poorly fitted or top-dose-only effect, or another doubt; inactive = no such curve, though single readings can be large; an effect the other way counts as inactive or inconclusive.

SMILES	KAT2A inh	TDP1 block	VDR inhibitor	PLK1 PBD inh	TDP1 cell CPT	TDP1 cell noCPT
Cc1ccc(C)c(NC(=O)c2cnn(-c3cccc(F)c3)c2C2CCN(C(=O)OC(C)(C)C)CC2)c1	-	-	-	.	?	23µM
OC(c1ccccc1)(c1ccccc1)C1CCN(CCCOc2ccccc2Cl)CC1	.	.	.	-	21µM	16µM
Cn1c(=O)c(C(=O)COC(=O)c2cc(-c3ccccc3)nc3ccccc23)c(N)n(Cc2ccccc2)c1=O	-	-	.	.	.	.
CN(N=O)c1ccc2c(c1)Cc1ccccc1-2	.	.	.	.	-	?
COc1cccc(-c2cccc(NC(=O)C3CCN(Cc4nccs4)CC3)c2)c1	-	-	-	-	-	-
Brc1ccc(-c2nnc3sc(CN4CCc5ccccc5C4)cn23)cc1	.	.	-	-	-	-
CCC1CN(C(=O)N2CCC(C(=O)NCCc3ccc(OC)cc3OC)CC2)c2ccccc2O1 (stereo unspecified)	-	-	-	-	26µM	?
CCC(=O)N1CCc2cc(S(=O)(=O)CCC(=O)Nc3cc(Cl)ccc3OC)ccc21	-	-	-	.	?	?
CCOc1ccc(CCNC(=O)c2nnc(CS(=O)(=O)c3ccccc3)o2)cc1OCC	-	-	-	-	?	-
COc1cccc(C2C=C(c3ccccc3)Nc3c(C(=O)Nc4ccccc4)cnn32)c1OC (stereo unspecified)	-	-	-	.	16µM	15µM
CC1=C(C(=O)Nc2cccc(F)c2)C2(CCCCCC2)OC1=O	-	-	-	.	?	?
Cc1ccc(NC(=O)C2CCCN(c3ncnc4c3nc3n4CCCCC3)C2)c(Br)c1 (stereo unspecified)	-	-	-	.	5.8µM	4.11µM
Cc1ccc(CSCCNS(C)(=O)=O)cc1	-	-	-	-	-	-
O=C(c1ccccc1)c1ccccc1C(=O)c1ccccc1	?	-	-	-	?	18µM
Nc1ccc(C(=O)Nc2ccc(Nc3ccncc3)cc2)cc1	-	-	-	-	?	29µM
O=C(NCc1ccccc1)c1cc(C2CCCN(C(=O)C3CC3)C2)on1 (stereo unspecified)	.	.	.	-	-	-
CCCCCCSc1ccc([C@@H]2[C@@H]3C(=O)N(C)C(=O)[C@@H]3[C@]3(C(=O)OC)CCCCN23)cc1	-	-	-	-	9.2µM	26µM
CC(=O)c1cccc(NC(=O)c2ccc(N(C)S(C)(=O)=O)cc2)c1	-	-	-	-	-	-
CCOc1ccccc1C(=O)NC(C(=O)OCC(=O)NNC(=O)c1cccs1)C(C)C (stereo unspecified)	.	.	.	-	-	-
CC(=O)NC(c1ccc2ccccc2c1)c1ccc2cccnc2c1O (stereo unspecified)	-	.	-	-	3.3µM	4.6µM
COCC(=O)N(C)[C@H]1C[C@H]2c3cc(N4CCN(C)CC4)ccc3CCN2C(=O)[C@H]1[C@H](C)O	.	.	-	-	-	-
CC(=O)Nc1c2c3c(cccc3n(C)c1=O)C(=O)c1ccccc1-2	-	-	-	-	-	-
CN(c1ccccc1)S(=O)(=O)c1cccc(C(=O)Nc2ccc3c(c2)CCC3)c1	-	-	-	-	5.2µM	2.6µM
CCCCCOc1ccc(C2C(C(=O)c3ccc(C)o3)=C(O)C(=O)N2c2cc(C)on2)cc1 (stereo unspecified)	-	-	71µM	?	?	?
Cc1cnc(CNc2ncnc3ccc(-c4ccccc4C(F)(F)F)cc23)cn1	-	.	-	.	?	?
SMILES	KAT2A inh	TDP1 block	VDR inhibitor	PLK1 PBD inh	TDP1 cell CPT	TDP1 cell noCPT
CCOc1cc(CNC(=O)CN2CCSc3ccccc32)cc(OCC)c1OCC	-	-	-	.	.	.
CCc1cccc(C)c1NC(=S)NCc1ccc2[nH]c(C)cc2c1	-	-	-	-	23µM	18µM
CCN(CCCNC(=O)c1cc2c(-c3cccc(OC)c3)nn(C)c2s1)Cc1ccccc1	-	.	-	-	9.2µM	?
COc1ccc(OC)c2c1C(=O)c1ccccc1C2=O	-	.	-	11µM	-	-
Cc1ccc(-n2c(=O)c3cccnc3n2CC(=O)Nc2cc(C)cc(C)c2)cc1	-	-	-	.	?	-
COc1cc(S(=O)(=O)NCC(c2ccco2)N2CCCCC2)ccc1NC(C)=O (stereo unspecified)	-	-	-	-	-	-
CCC(Cc1ccccc1)NC(=O)Cn1ncc2c3ccccc3n(Cc3ccccc3)c2c1=O (stereo unspecified)	-	-	-	.	16µM	16µM
O=C(O)c1cccc(NC(=O)c2ccc3c(c2)C(=O)N(Cc2ccco2)C3=O)c1	-	50µM	-	?	-	-
O=C1NCCCN1C1OC(CO)C(O)C1O (stereo unspecified)	.	.	.	-	-	-
Cc1ccnc(NC(c2cccc(O)c2)c2ccc3ccc(C)nc3c2O)c1 (stereo unspecified)	-	.	?	.	?	?
Cc1nnc(NC(=O)c2ccc(S(=O)(=O)N3CCCCC3C)cc2)o1 (stereo unspecified)	-	-	-	-	-	-
Cc1ccc(-n2sc3cc(F)ccc3c2=O)c(C)c1	.	.	.	3µM	2.9µM	2.3µM
CN(C)P(=O)(Nc1cccc2ccccc12)Nc1cccc2ccccc12	-	-	-	-	8.2µM	9.2µM
CC(Oc1cccc(Cl)c1)C(=O)Nc1cc(=O)n(C)c(=O)n1C (stereo unspecified)	-	-	-	-	?	13µM
Cc1[nH]c2ccccc2c1Cc1nnc(SCCC#N)o1	-	-	-	-	-	-
CCn1cc(CN2CCC(n3nccc3NC(=O)Cc3ccccc3)CC2)c(C)n1	-	-	-	-	-	-
Cc1cc(SCC(=O)c2cccc([N+](=O)[O-])c2)nc(=O)[nH]1	-	-	?	21µM	-	-
Cc1ccc(NS(=O)(=O)c2csc(C(N)=O)c2)cc1C	-	.	-	-	?	20.6µM
CCOc1ccc(C2C(C#N)=C(N)SC(N)=C2C#N)cc1OC	-	-	.	.	.	.
CCCCS(=N)(=O)CC[C@H](N)C(=O)O (stereo partly specified)	-	-	-	.	.	.
CCC(C)NC(=O)c1c(-c2ccccc2)c(-c2ccccc2)nn(C)c1=O (stereo unspecified)	-	-	-	.	-	-
NC(C(=O)O)c1cc(O)c(Cl)c(O)c1 (stereo unspecified)	32µM	-	-	.	-	-
CC[N+](C)(CC)CCC(c1ccccc1)C1CCCCC1 (stereo unspecified)	-	.	-	-	8.2µM	?
C=CCNc1nc(NCc2ccc(N(C)C)cc2)c2sc(-c3ccccc3)cc2n1	.	.	.	-	6.5µM	5.8µM
